Data as given in ChEMBL document CHEMBL3988442, “University of Dundee, Small-Polar-MMV Screening Library” (2021).
For some of these results: Entries with a potency or affinity are not part of this list.

Legend:
Parameters in all cases: scale not given: direction of the effect not stated beside the values
[1] = biological target: Protein translocase subunit SecA (Escherichia coli (strain K12)) (UniProt P10408); assay: Assay to Identify E. coli SecA ATPase Inhibitors; format: functional; conditions: 30 µM
[2] = biological target: T1, Ubiquitin-activating enzyme e1, putative (Leishmania donovani (strain BPK282A1)) (UniProt E9BSI1); assay: Leishmania donovani Ubiquitin Activating Enzyme (LdE1); format: functional; conditions: 30 µM
T1 sequence (whole entry): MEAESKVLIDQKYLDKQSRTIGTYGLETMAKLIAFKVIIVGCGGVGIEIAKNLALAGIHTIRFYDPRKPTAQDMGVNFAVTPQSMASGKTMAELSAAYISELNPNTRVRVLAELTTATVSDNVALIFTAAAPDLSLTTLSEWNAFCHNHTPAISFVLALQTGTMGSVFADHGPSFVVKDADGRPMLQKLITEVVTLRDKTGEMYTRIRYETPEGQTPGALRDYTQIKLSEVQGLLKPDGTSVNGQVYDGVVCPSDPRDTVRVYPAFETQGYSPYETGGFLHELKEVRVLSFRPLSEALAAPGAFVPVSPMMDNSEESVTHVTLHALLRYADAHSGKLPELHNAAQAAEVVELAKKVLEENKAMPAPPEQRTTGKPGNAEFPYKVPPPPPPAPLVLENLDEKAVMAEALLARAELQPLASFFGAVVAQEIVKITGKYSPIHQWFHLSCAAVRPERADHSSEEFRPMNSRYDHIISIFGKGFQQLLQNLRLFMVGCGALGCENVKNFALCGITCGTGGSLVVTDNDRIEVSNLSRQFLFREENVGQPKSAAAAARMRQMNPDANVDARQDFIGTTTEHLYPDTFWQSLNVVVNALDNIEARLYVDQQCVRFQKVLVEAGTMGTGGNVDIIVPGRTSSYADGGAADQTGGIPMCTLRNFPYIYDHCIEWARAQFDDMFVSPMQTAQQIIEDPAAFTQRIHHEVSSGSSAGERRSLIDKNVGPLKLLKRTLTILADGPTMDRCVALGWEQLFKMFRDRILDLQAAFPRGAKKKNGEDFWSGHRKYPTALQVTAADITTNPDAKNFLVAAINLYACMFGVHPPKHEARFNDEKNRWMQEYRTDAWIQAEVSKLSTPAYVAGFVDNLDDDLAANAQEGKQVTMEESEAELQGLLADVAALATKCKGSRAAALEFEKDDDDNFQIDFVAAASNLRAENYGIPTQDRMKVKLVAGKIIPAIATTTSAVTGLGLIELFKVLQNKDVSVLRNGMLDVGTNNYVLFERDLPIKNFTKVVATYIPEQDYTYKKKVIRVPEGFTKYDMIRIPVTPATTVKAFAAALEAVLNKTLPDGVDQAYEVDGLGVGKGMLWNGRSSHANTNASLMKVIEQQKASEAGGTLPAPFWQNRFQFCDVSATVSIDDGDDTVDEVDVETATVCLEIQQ

[3] = biological target: T2, Aspartate--tRNA(Asp/Asn) ligase (Mycobacterium tuberculosis (strain ATCC 25618 / H37Rv)) (UniProt P9WFW3); assay: Assay for Asp RNA synthetase-1 from Mycobacterium tuberculosis; format: functional; conditions: 30 µM; note: in the data most compounds retested in dose-response had high values
T2 sequence (whole entry): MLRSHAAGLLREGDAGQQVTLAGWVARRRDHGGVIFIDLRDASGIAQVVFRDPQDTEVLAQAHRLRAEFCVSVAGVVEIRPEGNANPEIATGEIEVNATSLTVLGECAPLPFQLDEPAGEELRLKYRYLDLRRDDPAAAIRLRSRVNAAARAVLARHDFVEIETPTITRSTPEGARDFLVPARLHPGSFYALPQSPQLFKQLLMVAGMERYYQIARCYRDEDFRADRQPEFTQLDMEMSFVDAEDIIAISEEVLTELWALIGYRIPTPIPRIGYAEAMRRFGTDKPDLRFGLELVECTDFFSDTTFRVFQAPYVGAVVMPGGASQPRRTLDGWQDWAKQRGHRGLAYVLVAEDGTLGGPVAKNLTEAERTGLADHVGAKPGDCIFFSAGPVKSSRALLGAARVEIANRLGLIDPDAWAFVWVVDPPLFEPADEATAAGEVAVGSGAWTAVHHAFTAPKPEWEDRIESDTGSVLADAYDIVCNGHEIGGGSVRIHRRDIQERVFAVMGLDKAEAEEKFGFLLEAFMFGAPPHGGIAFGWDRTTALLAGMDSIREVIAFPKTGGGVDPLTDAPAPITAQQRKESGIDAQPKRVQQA

[4] = biological target: AMP-activated protein kinase, AMPK (Homo sapiens) (UniProt P54646+O43741+P54619+Q9UGJ0+Q9Y478+Q13131+Q9UGI9); assay: AMP-dependent Kinase enzyme assay. An in vitro enzyme assay that detects ADP turnover that is directly proportional to AMPK activity. This uses naive AMPK that is activated during the assay with MK-8722; format: functional; conditions: 30 µM
[5] = biological target: Sialic acid-binding Ig-like lectin 9 (Homo sapiens) (UniProt Q9Y336); assay: Hs-Siglec9 ALPHAscreen SOP 20170721; conditions: 10 µM
Trypanosoma cruzi = assay: Trypanosoma cruzi phosphomannomutase and mannose-1-phosphate guanylyltransferase assay; format: functional; conditions: 10 µM
[6] = biological target: T3, Arginase-2, mitochondrial (Homo sapiens) (UniProt P78540); assay: in vitro enzyme assay to detect the production of urea directly proportional to the activity of Arginase II; format: functional; conditions: 33.3 µM; note: in the data most compounds retested in dose-response had high values
T3 sequence (whole entry): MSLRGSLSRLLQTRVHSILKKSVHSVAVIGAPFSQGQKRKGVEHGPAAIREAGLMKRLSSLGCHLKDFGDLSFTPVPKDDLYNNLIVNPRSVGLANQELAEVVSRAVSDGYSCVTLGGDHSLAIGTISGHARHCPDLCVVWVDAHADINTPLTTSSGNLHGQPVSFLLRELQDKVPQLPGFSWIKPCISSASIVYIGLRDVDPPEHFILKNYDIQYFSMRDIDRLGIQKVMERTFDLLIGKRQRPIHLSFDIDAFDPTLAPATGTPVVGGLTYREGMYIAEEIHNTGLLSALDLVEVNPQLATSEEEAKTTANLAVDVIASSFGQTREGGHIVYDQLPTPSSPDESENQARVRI

[7] = biological target: T4, Proteasome subunit beta (Trypanosoma cruzi) (UniProt O96673); assay: Trypanosoma cruzi proteasome chymotrypsin-like activity (TcProtChymo) assay.; note: in the data most compounds retested in dose-response had high values; format: functional; conditions: 9.37 µM
T4 sequence (whole entry): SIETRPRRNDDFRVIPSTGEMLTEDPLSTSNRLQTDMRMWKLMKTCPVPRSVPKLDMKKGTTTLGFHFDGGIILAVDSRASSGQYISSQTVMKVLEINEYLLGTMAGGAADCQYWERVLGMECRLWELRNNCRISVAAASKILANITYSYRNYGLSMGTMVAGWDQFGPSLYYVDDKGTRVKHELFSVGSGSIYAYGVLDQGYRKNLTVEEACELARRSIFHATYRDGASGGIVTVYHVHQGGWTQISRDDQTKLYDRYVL

Homo sapiens = organism: Homo sapiens; assay: To identify inhibition of the IFN signalling (Jak-Stat) pathway via expression of an eGFP reporter gene under the control of an IFN-stimulated response element (ISRE) containing MxA promoter.; format: functional; conditions: 30 µM
[8] = biological target: Shiga toxin 2 (Escherichia coli O157:H7) (UniProt P09385+P09386); assay: E. coli 0.157:H7 Shiga Toxin SOP - stx2 screening assay; format: functional; conditions: 30 µM
[9] = biological target: T5, Tyrosyl-tRNA synthetase, putative (Trypanosoma cruzi (strain CL Brener)) (UniProt Q4DSP6); assay: Trypanosoma cruzi tyrosyl tRNA synthetase (TcYRS) _High Tyrosine SOP; format: functional; conditions: 30 µM; note: in the data most compounds retested in dose-response had high values
T5 sequence (whole entry): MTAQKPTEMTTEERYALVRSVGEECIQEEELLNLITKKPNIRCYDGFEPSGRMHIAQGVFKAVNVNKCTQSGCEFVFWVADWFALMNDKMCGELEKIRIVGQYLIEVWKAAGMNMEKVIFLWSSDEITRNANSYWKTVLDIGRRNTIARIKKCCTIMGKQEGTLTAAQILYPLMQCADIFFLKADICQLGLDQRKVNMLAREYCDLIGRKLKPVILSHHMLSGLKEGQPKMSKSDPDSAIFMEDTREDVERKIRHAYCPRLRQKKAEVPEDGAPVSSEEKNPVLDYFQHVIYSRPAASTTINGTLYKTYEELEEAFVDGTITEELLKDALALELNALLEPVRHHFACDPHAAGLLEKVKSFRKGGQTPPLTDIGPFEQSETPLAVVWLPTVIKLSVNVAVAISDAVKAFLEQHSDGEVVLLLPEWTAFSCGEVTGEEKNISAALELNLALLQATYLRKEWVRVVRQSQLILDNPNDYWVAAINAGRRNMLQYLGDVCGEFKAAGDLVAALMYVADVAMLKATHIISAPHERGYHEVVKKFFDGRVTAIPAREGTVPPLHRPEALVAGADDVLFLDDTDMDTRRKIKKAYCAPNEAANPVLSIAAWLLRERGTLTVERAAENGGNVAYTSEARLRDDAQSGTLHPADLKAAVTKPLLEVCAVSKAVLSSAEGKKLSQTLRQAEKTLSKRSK

[10] = biological target: T5, Tyrosyl-tRNA synthetase, putative (Trypanosoma cruzi (strain CL Brener)); assay: Trypanosoma cruzi tyrosyl tRNA synthetase (TcYRS) SOP; format: functional; conditions: 30 µM
[11] = biological target: Chromo domain-containing protein 1 (Saccharomyces cerevisiae (strain ATCC 204508 / S288c) (Baker's yeast)) (UniProt P32657); assay: ScCHD-1 Enzyme Inhibition Assay; format: functional; conditions: 30 µM; note: in the data most compounds retested in dose-response had high values
Chromo domain-containing protein 1 (Saccharomyces cerevisiae (strain ATCC 204508 / S288c) (Baker's yeast)), sequence (P32657 whole entry, the tested form may be a part): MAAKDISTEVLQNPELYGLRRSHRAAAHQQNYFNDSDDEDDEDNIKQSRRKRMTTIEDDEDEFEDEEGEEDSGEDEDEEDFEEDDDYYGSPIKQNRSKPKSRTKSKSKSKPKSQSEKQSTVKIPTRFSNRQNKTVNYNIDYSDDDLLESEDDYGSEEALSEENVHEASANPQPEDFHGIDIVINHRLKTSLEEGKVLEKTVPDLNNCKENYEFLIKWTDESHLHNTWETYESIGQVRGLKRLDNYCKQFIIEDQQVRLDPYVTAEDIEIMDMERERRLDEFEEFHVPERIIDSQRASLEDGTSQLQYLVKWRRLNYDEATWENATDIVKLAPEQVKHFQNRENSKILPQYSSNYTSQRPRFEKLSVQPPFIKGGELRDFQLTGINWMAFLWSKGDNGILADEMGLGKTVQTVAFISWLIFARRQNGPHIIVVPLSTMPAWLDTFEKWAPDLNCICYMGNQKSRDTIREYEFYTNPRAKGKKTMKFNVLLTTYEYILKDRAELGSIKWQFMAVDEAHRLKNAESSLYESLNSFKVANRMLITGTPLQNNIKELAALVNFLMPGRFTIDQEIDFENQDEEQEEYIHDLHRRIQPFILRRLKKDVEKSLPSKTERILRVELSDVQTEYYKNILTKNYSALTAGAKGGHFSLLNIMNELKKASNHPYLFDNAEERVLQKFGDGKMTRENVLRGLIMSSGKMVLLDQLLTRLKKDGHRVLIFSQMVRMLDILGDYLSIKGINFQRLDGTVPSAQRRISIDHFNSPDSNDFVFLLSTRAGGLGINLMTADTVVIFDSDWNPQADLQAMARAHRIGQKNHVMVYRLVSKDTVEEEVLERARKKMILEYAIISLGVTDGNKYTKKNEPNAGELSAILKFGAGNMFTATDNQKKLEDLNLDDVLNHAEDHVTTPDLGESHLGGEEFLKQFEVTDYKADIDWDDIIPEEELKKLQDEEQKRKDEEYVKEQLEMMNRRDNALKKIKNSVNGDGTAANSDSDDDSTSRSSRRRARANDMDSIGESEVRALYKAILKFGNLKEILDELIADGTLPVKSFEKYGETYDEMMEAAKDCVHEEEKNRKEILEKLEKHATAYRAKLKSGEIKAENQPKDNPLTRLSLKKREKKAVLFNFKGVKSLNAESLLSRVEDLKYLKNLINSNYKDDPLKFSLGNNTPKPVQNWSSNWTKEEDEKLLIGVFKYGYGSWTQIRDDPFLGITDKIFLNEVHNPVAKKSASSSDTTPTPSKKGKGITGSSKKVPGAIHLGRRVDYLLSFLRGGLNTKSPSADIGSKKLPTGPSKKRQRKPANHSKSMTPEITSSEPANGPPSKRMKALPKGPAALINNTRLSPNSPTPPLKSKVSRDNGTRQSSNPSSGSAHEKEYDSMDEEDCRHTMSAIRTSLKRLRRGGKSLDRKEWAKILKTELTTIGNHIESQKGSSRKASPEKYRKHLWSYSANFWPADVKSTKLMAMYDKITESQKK

Protein translocase subunit SecA (Escherichia coli (strain K12)), sequence (P10408 whole entry): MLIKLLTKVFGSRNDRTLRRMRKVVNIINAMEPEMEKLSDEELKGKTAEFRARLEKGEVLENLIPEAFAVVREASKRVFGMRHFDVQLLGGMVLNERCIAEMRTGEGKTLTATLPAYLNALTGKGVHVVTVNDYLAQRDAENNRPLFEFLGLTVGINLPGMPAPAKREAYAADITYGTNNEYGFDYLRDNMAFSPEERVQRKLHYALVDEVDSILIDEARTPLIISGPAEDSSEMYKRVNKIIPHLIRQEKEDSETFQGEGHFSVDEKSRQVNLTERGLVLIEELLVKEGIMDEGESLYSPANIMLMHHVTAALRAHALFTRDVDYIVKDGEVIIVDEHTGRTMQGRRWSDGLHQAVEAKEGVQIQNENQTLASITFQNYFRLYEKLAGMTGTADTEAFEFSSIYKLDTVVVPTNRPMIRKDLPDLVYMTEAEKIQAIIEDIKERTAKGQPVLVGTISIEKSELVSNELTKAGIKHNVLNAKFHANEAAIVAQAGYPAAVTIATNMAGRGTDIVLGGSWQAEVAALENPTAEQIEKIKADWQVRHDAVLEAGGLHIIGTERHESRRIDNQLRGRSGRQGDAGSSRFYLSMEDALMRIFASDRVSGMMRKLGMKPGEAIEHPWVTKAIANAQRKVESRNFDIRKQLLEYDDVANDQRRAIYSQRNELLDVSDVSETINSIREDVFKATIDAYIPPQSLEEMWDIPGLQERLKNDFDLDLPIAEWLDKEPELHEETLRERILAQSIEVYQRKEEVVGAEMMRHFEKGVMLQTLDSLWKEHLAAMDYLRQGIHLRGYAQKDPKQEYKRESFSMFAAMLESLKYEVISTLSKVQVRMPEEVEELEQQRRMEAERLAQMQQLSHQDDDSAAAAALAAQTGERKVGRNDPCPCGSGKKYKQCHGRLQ
Sialic acid-binding Ig-like lectin 9 (Homo sapiens), sequence (Q9Y336 whole entry): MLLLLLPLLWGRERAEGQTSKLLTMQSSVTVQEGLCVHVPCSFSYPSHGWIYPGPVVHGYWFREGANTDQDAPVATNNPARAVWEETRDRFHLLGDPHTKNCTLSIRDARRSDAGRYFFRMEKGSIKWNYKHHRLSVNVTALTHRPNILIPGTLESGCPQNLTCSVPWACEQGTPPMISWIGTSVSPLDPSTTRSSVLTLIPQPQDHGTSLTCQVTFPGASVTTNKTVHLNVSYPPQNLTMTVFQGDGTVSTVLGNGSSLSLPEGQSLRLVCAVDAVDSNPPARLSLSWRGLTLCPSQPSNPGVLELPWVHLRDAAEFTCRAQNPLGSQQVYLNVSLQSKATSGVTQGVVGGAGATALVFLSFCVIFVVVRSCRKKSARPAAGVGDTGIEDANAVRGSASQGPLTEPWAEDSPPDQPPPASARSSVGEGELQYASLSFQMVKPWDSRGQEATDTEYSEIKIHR

SMILES | Percent Effect [1] | Percent Effect [2] | Percent Effect [3] | Percent Effect [4] | Percent Effect [5] | Percent Effect (Trypanosoma cruzi) | Percent Effect [6] | Percent Effect [7] | Percent Effect (Homo sapiens) | Percent Effect [8] | Percent Effect [9] | Percent Effect [10] | Percent Effect [11]
c1cncc(OC[C@@H]2CCC[C@@]23CNCCO3)c1 | -5.75% | 8.11% | 1.15% | 89.4% | -7.32% | -6.75% | -3.5% | 13.1% | 9.54% | -12.4% | -3.24% | 0% | -2.43%
Cc1cccc(CN2CC[C@@H]3[C@@H]2CCN3C(=O)c2cnoc2C)n1 | -3.21% | 10.8% | -2.46% | -5.71% | -1.95% | 5.27% | 34.2% | 10.7% | 7.71% | 5.3% | 3.96% | 15.8% | -1.59%
CCNC(=O)NC(=O)CNC1(c2noc(C)n2)CCCCC1 | -8.65% | 15.8% | 0.329% | -3.69% | -6.42% | 6.91% | -5.92% | 8.34% | 6.39% | 4.43% | 3.19% | -7.79% | -19.2%
COCCN1CCC2(COCc3cnc(N4CCOCC4)nc32)C1 (stereo not given) | -9.09% | 2.67% | -3.07% | 7.61% | -2.45% | -5.91% | -2.1% | 2.03% | 21.1% | -12% | -4.25% | -1.28% | -8.27%
COc1cccc(CNC(C)Cn2cccn2)c1OC (stereo not given) | -0.666% | 2.6% | 6.86% | 1.22% | 3.25% | -0.749% | 1.42% | 2.37% | 7.27% | 0.638% | 1.94% | 0% | -2.46%
O=C1CSC(c2cccs2)c2cnn(C3CCCC3)c2N1 (stereo not given) | -5.94% | -12% | 7.29% | 3.55% | 10.9% | 3.73% | -35.7% | 8.5% | 24% | 28.5% | 4.23% | 20.5% | 66.9%
c1cncc(CN2CC[C@H]3O[C@@H](COCC4CC4)CC[C@H]32)c1 | -2.96% | -2.67% | -5.28% | 10.2% | 2.62% | -0.591% | 7.23% | -2.38% | 8.64% | -10.9% | 4.25% | 6.41% | 3.34%
CN(C)C(=O)CN1C[C@@H]2CC[C@H](C1)N(C(=O)Cc1ccccc1Cl)C2 | -7.08% | -8.22% | 1.5% | 3.48% | -0.0171% | -5.16% | 0.798% | 9.16% | -4.89% | -30.4% | 0% | -23.5% | -1.84%
c1cc(CO[C@@H]2CC[C@H]3[C@H]2OCCN3Cc2ccoc2)ccn1 | -1.76% | 13.5% | 9.49% | 9.36% | -7.31% | -1.66% | 2.23% | 27.1% | 33.2% | 1.68% | 1.08% | 10.3% | 1.36%
COc1ccccc1OCC(=O)N1CCN(Cc2noc(C)n2)CC1 | -5.45% | 13.5% | 3.51% | -4.95% | 22% | 5.96% | 5.21% | 6.09% | 2.23% | 3.27% | 4.3% | 13.6% | -7.11%
